KinaseGlo FLuc = Kinase-Glo luciferase inhibition (counter-screen) | Kinase-Glo luciferase, ATP luminescence, 8 min | 200,000 compounds, 0.28% hits | Q27757 | AID 1379 | Potency, µM (titrated, usually from 38.3 µM), most hits filed as inhibitors; also: nearly all actives have a fitted effect of over 60% in size
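Compounds were added to a substrate mix at pH 7.2 (50 mM imidazole, 10 uM ATP, within the enzyme's linear range), followed by Kinase-Glo detection reagent; luminescence was measured after 8 minutes at ambient temperature.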
NPC1 prom act = NPC1 promoter activation; 320,000 compounds, 2.4% hits; Huh7 NPC1 promoter luciferase reporter, 24 h; Potency, µM (top dose mostly 9.22 µM), usual class: activators; also: nearly all actives have a fitted effect of over 60% in size
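Compounds in DMSO were transferred onto Huh7 NPC1-luciferase reporter cells pre-incubated 2 h; after 24 h at 37 °C, Amplite reagent was dispensed and luminescence recorded 10 min later.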
FLuc counter = counter-screen for miR-21 project: firefly luciferase inhibitors or activators; P08659; purified FLuc, Km substrates, luminescence inhibition; Potency, µM (series often up to 57.5 µM), most hits filed as inhibitors; 360,000 compounds, 6.9% hits; also: nearly all actives have a fitted effect of over 55% in size
Target sequence (P08659 whole entry, looked up): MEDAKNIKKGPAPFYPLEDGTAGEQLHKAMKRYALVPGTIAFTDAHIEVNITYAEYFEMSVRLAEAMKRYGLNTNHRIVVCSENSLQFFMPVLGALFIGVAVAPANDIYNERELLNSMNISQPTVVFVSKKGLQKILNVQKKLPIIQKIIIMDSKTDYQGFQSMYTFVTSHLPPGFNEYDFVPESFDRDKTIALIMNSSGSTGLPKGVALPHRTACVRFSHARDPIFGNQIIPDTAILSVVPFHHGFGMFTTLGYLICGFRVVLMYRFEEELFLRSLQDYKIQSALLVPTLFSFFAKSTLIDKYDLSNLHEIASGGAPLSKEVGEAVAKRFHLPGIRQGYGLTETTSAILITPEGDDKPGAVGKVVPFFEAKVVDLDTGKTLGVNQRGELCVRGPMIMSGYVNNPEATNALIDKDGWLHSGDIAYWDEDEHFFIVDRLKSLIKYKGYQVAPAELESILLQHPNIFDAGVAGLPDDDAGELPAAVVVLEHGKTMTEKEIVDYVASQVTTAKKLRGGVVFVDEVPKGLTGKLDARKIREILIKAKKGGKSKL
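Purified P. pyralis luciferase (10nM final) with 10uM D-luciferin and 10uM ATP (Km levels) in 50mM Tris acetate pH 7.5, 10mM Mg acetate, 0.01% Tween-20, 0.05% BSA; qHTS 6-point titration, ~60 µM downward; luminescence read.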
Rab9 prom act = activators of Rab9 promoter. Potency, µM (top dose mostly 9.22 µM), usual class: activators. AID 485297. 320,000 compounds, 2.8% hits. Huh7 Rab9 promoter-luciferase reporter, luminescence, 24 h; also: nearly all actives have a fitted effect of over 60% in size
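Luminescence read-out: Huh7 cells stably expressing Rab9-luciferase, treated 24 h with compound at 37 °C, then lysed with luciferase reagent for 10 min at ambient before reading.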
SMN2 splice up = increases expression of the SMN2 splice variant; HEK293 SMN2-luciferase splicing reporter, luminescence, 30-36 h; Potency, µM (doses to about 46.1 µM), most hits filed as activators; 210,000 compounds, 2.8% hits; also: nearly all actives have a fitted effect of over 55% in size
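HEK293 cells carry an SMN2 […]–luciferase reporter in which exon 7 inclusion puts luciferase in frame. Cells were plated 10-12 h before compound addition, then incubated 30-36 h at 37C. ONE-Glo luminescence was read; sodium butyrate at 4.5 mM final served as control.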
Of the large screens only hits and unclear results are named; the others gave an inactive call. Compounds with a hit are over-represented: about 7.3% of the library has one in this group of screens. Calls follow the shape of the dose curve; as a rule, active = well fitted curve in the direction sought with a large enough effect; inconclusive = small, poorly fitted or top-dose-only effect, or another doubt; inactive = no such curve, though single readings can be large; an effect the other way counts as inactive or inconclusive.

COc1ccc(-c2cc3nc(C)cc(NCCO)n3n2)cc1	FLuc counter 11µM, Rab9 prom act inconclusive
CC(/C=C\c1ccccc1)=C/C(=O)O	none (no result: KinaseGlo FLuc, SMN2 splice up)
O=C(NC1CCCC1)c1ccc(CN2CCOCC2)cc1	none
CCn1cc(C(=O)NCCCOC)c(=O)c2cc(S(=O)(=O)N3CCc4ccccc4C3)ccc21	none (no result: KinaseGlo FLuc, NPC1 prom act, Rab9 prom act)
CCOC(=O)c1sc(NC(=O)Nc2ccccc2Cl)cc1C	KinaseGlo FLuc inconclusive, NPC1 prom act 0.71µM, FLuc counter 0.43µM, Rab9 prom act 0.63µM, SMN2 splice up 0.71µM
CCOC(=O)c1cc(-c2ccccc2)n(CC(=O)Nc2cc(Cl)c(OC)cc2OC)c1C	none (no result: KinaseGlo FLuc, NPC1 prom act, Rab9 prom act, SMN2 splice up)
O=C(NC(=O)c1ccccc1O)c1ccc2c(c1)CCO2	NPC1 prom act 1.4µM, FLuc counter 1.2µM, Rab9 prom act inconclusive (no result: KinaseGlo FLuc, SMN2 splice up)
CCOC(=O)CSc1nc2sc3c(c2c(=O)n1-c1ccccc1)CC(C(C)C)OC3 (configuration not stated)	none (no result: KinaseGlo FLuc, NPC1 prom act, Rab9 prom act)
O=C(NCCc1cccs1)c1ccc(Cn2c(SCc3ccc(F)cc3)nc3cccnc32)cc1	FLuc counter 2.1µM (no result: KinaseGlo FLuc, NPC1 prom act, Rab9 prom act)
NC(=O)c1ccc(NC(=O)C2CCCO2)cc1 (configuration not stated)	none
Cc1ccc(NC(=O)c2ccc(OC(=O)c3ccco3)cc2)cc1	NPC1 prom act 2µM, Rab9 prom act 2.8µM, SMN2 splice up 13µM
COCCNc1cc(C)nc2cc(-c3ccc(C)cc3)nn12	NPC1 prom act inconclusive, FLuc counter 6µM, Rab9 prom act inconclusive
O=C(COc1ccccc1-c1nc(-c2ccccc2)no1)Nc1ccccc1[N+](=O)[O-]	none (no result: KinaseGlo FLuc, NPC1 prom act, Rab9 prom act, SMN2 splice up)
Cc1cccc(NC(=O)c2ccc3[nH]c(C)cc(=O)c3c2)c1	none (no result: KinaseGlo FLuc, NPC1 prom act, Rab9 prom act, SMN2 splice up)
Cc1cc(C(=O)NC2Cc3ccccc3C2)c(C)o1	NPC1 prom act 2.51µM, FLuc counter 21.3µM, Rab9 prom act 3.16µM (no result: KinaseGlo FLuc, SMN2 splice up)
O=C(O)c1ccc(COc2ccc(/C=N/NC(=O)c3cccs3)cc2)cc1	none
O=c1[nH]c2ccccc2nc1/C=C(\O)c1cccs1	NPC1 prom act 4µM, FLuc counter inconclusive, Rab9 prom act 3.2µM (no result: SMN2 splice up)
CC(=O)NC(=S)Nc1ccc(NC(=S)NC(=O)c2cccs2)cc1	none (no result: KinaseGlo FLuc, SMN2 splice up)
Cc1cccc(Nc2ncc(NC(=O)c3cccc(F)c3)c(Nc3cccc(C)c3)n2)c1	none (no result: KinaseGlo FLuc, NPC1 prom act, Rab9 prom act)
COc1ccc(CCNc2cc(C)nc3c(-c4ccccc4OC)cnn23)cc1OC	none (no result: KinaseGlo FLuc, SMN2 splice up)
Cc1ccc(S(=O)(=O)Nc2ccc(NC(=O)c3cccs3)cc2)cc1	SMN2 splice up 11.2µM
CC(C)c1nc2sc3c(c2c(=O)o1)CCCC3	none
CCCc1cc(C(=O)N(C2CCCCC2)C2CCCCC2)no1	none
CC(C)(C)c1ccc(OCC(=O)Nc2ccncc2)c(Br)c1	FLuc counter 21µM (no result: KinaseGlo FLuc, SMN2 splice up)
Cc1cccc(-c2cc3nc(-c4ccccc4)cc(=O)n3[nH]2)c1	NPC1 prom act 2µM, FLuc counter 7.57µM, Rab9 prom act 2.82µM (no result: KinaseGlo FLuc, SMN2 splice up)
COc1nc(C)nc2c1sc1nc3c(cc12)COC(C)(C)C3	NPC1 prom act 2.51µM, FLuc counter 13.5µM, Rab9 prom act 2µM, SMN2 splice up 14.1µM
Cc1cc(NC(=O)c2ccc(Br)o2)cc(-c2nc3ccccc3o2)c1O	SMN2 splice up inconclusive (no result: KinaseGlo FLuc, NPC1 prom act, Rab9 prom act)
C=CCSc1nn2c(=O)c3ccccc3nc2s1	NPC1 prom act 2.5µM, FLuc counter 13µM, Rab9 prom act 3.2µM, SMN2 splice up inconclusive
Cc1cc(C)c(NC(=O)CSc2ncc(S(=O)(=O)c3ccc(C(C)(C)C)cc3)c(=O)[nH]2)c(C)c1	FLuc counter 11µM (no result: KinaseGlo FLuc, NPC1 prom act, Rab9 prom act)
Cc1ccccc1NC(=O)c1sc2nc3n(c(=O)c2c1C)CCC3	none (no result: KinaseGlo FLuc, NPC1 prom act, Rab9 prom act, SMN2 splice up)
COc1cccc(/C=N/Nc2c(Cl)cncc2Cl)c1O	NPC1 prom act inconclusive, FLuc counter 9.5µM (no result: KinaseGlo FLuc, SMN2 splice up)
Cc1ccc(-n2ncc3c(N(CCO)Cc4ccccc4)ncnc32)cc1	FLuc counter 11µM (no result: KinaseGlo FLuc, NPC1 prom act, Rab9 prom act, SMN2 splice up)
COc1ccc(S(=O)(=O)n2nc(-c3ccco3)nc2NCc2ccc(C(C)C)cc2)cc1	none (no result: KinaseGlo FLuc, NPC1 prom act, Rab9 prom act, SMN2 splice up)
Clc1ccc(/C=C/c2ncc3ccccn23)cc1	NPC1 prom act 1.58µM, FLuc counter 6.75µM, Rab9 prom act 1µM (no result: SMN2 splice up)
CC1CCN(C2=NC(=O)/C(=C/c3cn(-c4ccccc4)nc3-c3cccc(S(=O)(=O)N(C)C)c3)S2)CC1	FLuc counter 2.7µM, Rab9 prom act inconclusive
Cn1c(Cl)c(/C=N/OC(=O)c2ccc(Cl)cc2)c2ccccc21	FLuc counter 3.4µM
CCCCCN1C=CC(=C2C(=O)c3ccccc3C2=O)C=C1	KinaseGlo FLuc 2.8µM, NPC1 prom act 0.13µM, FLuc counter 0.067µM, Rab9 prom act 0.016µM
O=C1c2ccccc2-c2ccc(N(Cc3ccc(Br)cc3)Cc3ccc(Br)cc3)cc21	none (no result: NPC1 prom act, FLuc counter, Rab9 prom act)
CCN(CC)C(=O)c1sc(NC(=O)C(C)Sc2nc(-c3ccccc3)cc(C(F)(F)F)n2)c(C(=O)OC)c1C (configuration not stated)	none (no result: KinaseGlo FLuc, NPC1 prom act, Rab9 prom act)
Cc1ccc(-c2nc(NCc3ccco3)n(S(C)(=O)=O)n2)cc1	SMN2 splice up inconclusive (no result: FLuc counter)
